M1 PAM parental: M1 PAM counterscreen hit in parental CHO-K1 cells; ATP EC20, Fluo-8 calcium fluorescence; 0% at ATP EC20, 100% at ATP max; activation, % at 3 µM; 360,000 tested, 0.02% active; AID 602247;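 active means activation above the run cutoff, the mean activation of all test compounds plus 3 SD, cut at about 40% in these data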;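 further: peak over basal fluorescence ratio in a 140 s read after ATP addition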
CHRM1 antagonist: human CHRM1 antagonism | AID 588852 | 360,000 tested, 1.3% active | CHO-K1 hM1, Fluo-8 calcium fluorescence, ACh EC80 antagonist | P11229 | inhibition, % at 3 µM;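 active means percent inhibition above its own plate's cutoff, namely the mean of that plate's compound wells plus 3 SD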;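 further: peak over basal fluorescence ratio during 140 s after agonist addition; 0% = ACh EC80 plus DMSO and 100% = DMSO alone without agonist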
Target sequence (P11229 whole entry, looked up): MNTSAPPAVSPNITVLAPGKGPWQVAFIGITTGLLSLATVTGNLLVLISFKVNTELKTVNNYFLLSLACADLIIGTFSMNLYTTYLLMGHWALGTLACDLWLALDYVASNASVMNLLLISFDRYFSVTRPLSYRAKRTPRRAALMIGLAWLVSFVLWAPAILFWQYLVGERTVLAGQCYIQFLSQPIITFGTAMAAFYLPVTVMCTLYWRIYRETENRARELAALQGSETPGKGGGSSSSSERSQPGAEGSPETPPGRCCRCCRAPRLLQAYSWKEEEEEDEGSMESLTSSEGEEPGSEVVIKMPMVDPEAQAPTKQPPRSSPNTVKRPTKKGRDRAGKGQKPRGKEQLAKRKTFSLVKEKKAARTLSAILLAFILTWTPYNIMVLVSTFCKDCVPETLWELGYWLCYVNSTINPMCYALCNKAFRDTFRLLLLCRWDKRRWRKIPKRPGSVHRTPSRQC
CHRM1 agonist: agonists of human M1 muscarinic receptor. P11229. CHO-K1 hM1, Fluo-8 calcium fluorescence, agonist mode; 0% DMSO, 100% acetylcholine EC100. activation, % at 3 µM. 360,000 tested, 0.33% active. AID 588814;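 active means activation above the run's mean compound activation plus 3 SD, cut at about 16% in these data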;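 further: peak over basal fluorescence ratio within a 140 s kinetic read after compound addition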
CHO-K1 Ca ag: nonselective activator or artifact in parental CHO-K1 cells; Fluo-8 calcium fluorescence; scaled to maximal ATP response, vehicle zero; activation, % at 3 µM; 360,000 tested, 0.48% active; AID 602248; in the data active means activation above about 15%;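 further: untransfected CHO-K1 host cells lacking M1 receptor as counterscreen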
M1 PAM: potentiates human M1 receptor response to acetylcholine; P11229; 360,000 tested, 0.088% active; CHO-K1 hM1, Fluo-8 calcium fluorescence, ACh EC20; 0% = ACh EC20, 100% = maximal ACh; activation, % at 3 µM; in the data active means activation above about 19%, passing the limit was not always enough
CHO-K1 Ca antag: M1 antagonist counterscreen hit in parental CHO-K1 cells | 360,000 tested, 0.6% active | ATP-induced calcium, Fluo-8 fluorescence | inhibition, % at 3 µM;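 active means inhibition above a per-plate cutoff, the plate's mean sample inhibition plus 3 SD, cut at about 24% in these data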;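 further: 0% = DMSO plus EC80 ATP and 100% = DMSO alone without ATP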
* hit, by the source's call; . = not tested or not shown. An excerpt weighted towards active compounds, which were near 2.3% of everything screened.

SMILES	M1 PAM parental	CHRM1 antagonist	CHRM1 agonist	CHO-K1 Ca ag	M1 PAM	CHO-K1 Ca antag
NC(=O)c1nsc(C(=O)N(Cc2ccco2)C(C(=O)NCc2ccc(F)cc2)c2ccc(O)cc2)c1N (stereo unspecified)	-8.7	23.4	-0.2	8.5	-12.1	2.6
O=C(CNC(=O)c1cccs1)N=Nc1c(O)[nH]c2ccc([N+](=O)[O-])cc12	-6.0	7.4	-1.0	0.1	-2.7	-1.5
Cc1cccc(C(=O)Nc2cccc3c2CCCC3)c1	-6.7	-32.8	-7.2	-0.1	18.1	0.1
Nc1nc2ccccc2n1S(=O)(=O)c1ccc([N+](=O)[O-])cc1	10.3	30.5	-10.6	0.8	-30.7	-4.2
CCn1c(Cc2ccccc2)n[nH]c1=S	20.3	-11.3	-5.4	0.7	5.4	-22.9
COc1ccc(N2CCN(C(=O)Oc3ccc([N+](=O)[O-])cc3)CC2)cc1	10.7	.	.	7.1	.	0.2
CCCCCCCCN1C(=O)[C@H](CC(=O)N2CCN(C(=O)OCC)CC2)C[C@@]2(C(=O)OC)CCCCC=C12	-1.1	.	.	0.3	.	-26.2
Oc1ccccc1C1=Nc2nc3ccccc3n2C(c2ccccc2)C1 (stereo unspecified)	15.8	-28.9	-3.2	1.4	-2.5	-4.6
Cc1ncc([N+](=O)[O-])n1CC(O)CCl (stereo unspecified)	29.8	-21.7	16.8*	1.3	-0.4	-12.7
O=C(c1ccccc1)c1ccc(-n2cnnc2)c([N+](=O)[O-])c1	4.5	-10.2	0.0	22.2*	6.3	-20.4
NC(=O)c1c(N)[nH]c(C(=O)c2ccccc2)c1-c1ccccc1Br	22.4	.	.	3.9	.	-18.2
Nc1ccc2nc3c(=O)n(CCc4ccccc4)c(=O)[nH]c3nc2c1	-3.6	21.6	53.5*	52.7*	-6.7	16.2
O=S1(=O)C[C@H](N2CC[C@@H](O)C2)[C@@H](COCc2ccccc2)N1	-7.9	7.6	-4.7	-0.2	-0.8	26.9*
CCOC(=O)CN1C(=N)N(c2nc(NC(C)C)nc(NC(C)C)n2)CC1=O	-14.9	2.1	-6.2	-0.8	-3.1	31.4*
Cc1ccc(NC(=O)c2cc(N3C(=O)C=CC3=O)ccc2Cl)cc1C	15.2	-12.0	-3.1	0.0	8.4	-9.4
C[N+]1(C)CCC(OC(=O)C(O)(c2ccccc2)C2CCCC2)C1 (stereo unspecified)	11.3	97.3*	-8.6	0.6	-25.3	-9.5
CC(C)(C)c1ccc(C(=O)OCCN2CCCCC2)cc1	11.8	45.5*	-7.2	10.4	-29.9	-14.0
NS(=O)(=O)c1cccc(NC(=O)CSc2nnc(-c3ccccc3F)n2C2CC2)c1	20.4	-29.2	-4.5	-0.1	4.7	-25.7
CC(O)(c1cccnc1)c1nc(-c2ccc(S(C)(=O)=O)cc2)cs1 (stereo unspecified)	17.8	-17.2	-1.3	0.9	7.5	-1.0
c1ccc2c(c1)CCN(c1ncnc3c1[nH]c1ccccc13)C2	3.5	43.3*	3.0	11.4	-11.1	21.5
CC(NC(=O)C12CC3CC(CC(C3)C1)C2)C(=O)NN=Cc1ccc([N+](=O)[O-])o1 (stereo unspecified)	8.0	102.0*	-8.8	0.2	8.8	-2.4
CN(C)S(=O)(=O)Nc1cc(F)cc(F)c1	8.9	-10.3	-5.2	0.3	4.4	-18.4
O=C1CCC[C@@H]2[C@@H](Cc3ccccc3)[C@H](N3CCN(c4ccccc4)CC3)C[C@@H]3CCN1[C@@H]32	6.2	-6.2	-9.3	-0.5	2.1	-21.9
CCc1cccc(NS(=O)(=O)c2c(C)nc3sc(CC)nn3c2=O)c1	3.4	72.6*	-8.7	2.2	-29.2	0.9
COc1ccc(C2c3[nH]c4ccccc4c3CCN2C(=O)c2cc3ncccn3n2)c(F)c1 (stereo unspecified)	-11.0	19.8	-1.1	6.7	-21.9	25.8*
SMILES	M1 PAM parental	CHRM1 antagonist	CHRM1 agonist	CHO-K1 Ca ag	M1 PAM	CHO-K1 Ca antag
O=C(C#Cc1cccc([N+](=O)[O-])c1)c1ccccc1	-1.3	7.1	-3.9	-0.1	2.1	27.3*
CC(=O)C1=C(O)C(=O)N(c2ccc(C)cc2)C1c1ccc([N+](=O)[O-])cc1 (stereo unspecified)	14.9	0.7	-5.8	16.1*	12.4	14.3
O=[N+]([O-])c1cccc(C(O)C23CN4CN(CN(C4)C2)C3)c1 (stereo unspecified)	-18.9	2.0	-4.0	-0.1	11.2	10.3
CCc1nc2ccc(C(=O)Nc3cc(-c4ccccc4)ccc3OC)cn2c1N(C=O)CCC(C)C	12.6	-12.4	0.6	0.5	13.0	-9.0
O=C1C(NS(=O)(=O)c2cccs2)=C(N2CCN(Cc3ccccc3)CC2)C(=O)c2ccccc21	-3.4	30.6*	-1.5	6.8	-13.5	-2.8
CCc1n[nH]c(=S)n1/N=C/c1c(O)ccc2ccccc12	7.3	-27.7	3.7	0.4	21.9	-1.5
CCCNC(=O)C1(C)CCCN(C(=O)CN2C(=O)c3ccccc3C2=O)C1 (stereo unspecified)	6.2	-5.3	0.3	0.1	1.8	-1.1
CCOc1ccc(OCCC(=O)OCC(=O)Nc2ccc(Cl)cn2)cc1	10.4	1.6	-1.9	0.3	-0.1	-8.1
CN(C)CCNc1nc(-c2ccccc2CO)c2sccc2n1	-1.4	74.0*	-9.7	0.1	-29.3	3.0
CC(=O)N1CCN(c2ccc(NC(=S)NC(=O)COc3ccc(C(C)(C)C)cc3)cc2)CC1	1.6	26.3	0.3	9.5	-9.3	23.3
Cc1cc(C)nc(-n2nc(C)cc2NC(=O)CN2CCC(C)CC2)n1	5.5	-13.4	-7.5	0.2	20.4*	0.0
CC1CC(C)CN(S(=O)(=O)N2CCC(C(=O)NCCc3ccccc3)CC2)C1 (stereo unspecified)	28.3	-6.5	-2.4	1.6	6.3	-4.5
COc1ccc(CN2CCCC(C(=O)Nc3cccc(-n4cccn4)c3)C2)cc1 (stereo unspecified)	-9.6	16.1	-3.1	1.5	-14.7	-9.0
COc1ccc(CNC(=O)c2cn(Cc3ccc(S(=O)(=O)N(C)C)cc3)c(=O)s2)cc1	-9.2	-8.1	4.8	6.2	9.9	-3.0
COc1ccc(C2c3[nH]c4ccccc4c3CCN2C(=O)c2cn3ccccc3n2)c(F)c1 (stereo unspecified)	-15.6	7.5	-3.4	0.3	-7.5	27.4*
COC(=O)c1ccc(C(=O)N(C)C2CCCN(Cc3ccccc3F)C2)cc1 (stereo unspecified)	7.0	-12.0	-9.5	0.1	6.8	-9.7
Cc1cccc(N2C(=O)C(O)=C(C(=O)c3cccs3)C2c2ccc(C(C)C)cc2)n1 (stereo unspecified)	21.6	-1.8	21.1*	0.9	1.7	-15.9
N=C1/C(=C\c2coc3ccccc3c2=O)C(=O)N=C2SC(c3ccncc3)=NN12	-23.2	58.4*	51.2*	69.2*	-21.4	28.8*
Fc1ccc(NC(=S)NCCc2ccc(Cl)cc2)cc1	10.8	9.7	-0.8	7.5	-8.1	5.1
CCN(CC)C(=O)c1ccc(COc2ccc(Cl)c(C)c2)o1	3.8	31.9*	4.2	10.2	-9.8	20.4
CCN(CC)C(=O)C1=C(C)N(CCC2=CCCCC2)C(=O)C(CC(=O)NCC2CCCCC2)C1 (stereo unspecified)	-13.1	9.5	-7.6	-0.6	-4.3	24.7*

Source: PubChem BioAssay (The Scripps Research Institute Molecular Screening Center)
